40 molecules from PubChem BioAssay (NCI) can be followed below.

The panel holds about 83,000 compounds, 20% with a hit somewhere; the sample as a whole holds those more often.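 Results are percent growth after 48 hours of single-concentration exposure. 100 means growth as in untreated cells, lower positive values show inhibition; negative values down to -100 show cell death.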 The source made the active and inactive calls. How the source made its calls: active means growth percent below 10; inactive means the rest.

The assay relates to HL-60(TB) leukemia. Briefly: NCI-60 one-dose screen, 48 h (100 = growth as untreated, 0 = no growth, -100 = all killed). The conditions noted are these: 10 µM unless noted.
Take `COc1ccc2[nH]cc(/C=N/Nc3ccnc4cc(Cl)ccc34)c2c1`: the growth was -56.1% (active).
To `CC1(C)CC[C@]23CC[C@]4(C)[C@H](CC[C@@H]5[C@@]6(C)CC[C@H](NCO)C(C)(C)[C@@H]6CC[C@]54C)[C@H]2[C@H]1OC3` belongs 4.17% (active); to `O=C(/C=C/c1ccc(F)cc1)c1ccc(O)cc1`, 81.9% (inactive).
Regarding `N/C(=N\c1nc2ccc([N+](=O)[O-])cc2s1)C(Cl)(Cl)Cl`, the growth is 20.7% (inactive).
As for `Cc1ccc2c(n1)C(=O)C(Cl)=C(Nc1ccc(C)c(C)c1)C2=O`, the growth is 58.4% (inactive).
For `Oc1ccccc1/C=N/Nc1nc(N/N=C/c2ccccc2O)nc(N2CCOCC2)n1`, the growth is 3.74% (active).
As for `CCOC(=O)c1c(Nc2ccccc2)nn2c(N)c(C#N)c(-c3ccc(F)cc3)nc12`, the figure is 72.6% (inactive); as for `CSCCC(C(=O)O)N1C(=O)/C(=C/c2ccc(O)c(O)c2)SC1=S` (stereo not given), 103% (inactive); as for `COc1cccc2c1CN(C(=O)c1ccc(O)c(C(=O)N3Cc4ccc(OCCC[P+](c5ccccc5)(c5ccccc5)c5ccccc5)cc4C3)c1)C2`, 41.3% (inactive).
To `CCCCN1C(=O)/C(=c2\sc3n(c2=O)C2C(NN=3)N(CC)C(=O)N2CC)c2cc(Cl)ccc21` (stereo not given) belongs 51.7% (inactive).
As for `Cc1ccc(C)c(NC2=C(Cl)C(=O)c3nc(C)ccc3C2=O)c1`, the figure is -25.8% (active); as for `Nc1ccccc1NC(=O)c1ccc(NC(=O)C/C=C/c2cccnc2)cc1`, 12.6% (inactive).
As for `OC1CCc2c(-c3ccc4ncnc(N5CCc6cc(F)c(Cl)cc65)c4c3)cncc21` (stereo not given), the growth was 34.3% (inactive).
As for `O=C1[C@H]2Cc3c([nH]c4ccccc34)[C@@H](c3ccc(Br)cc3)N2C(=O)CN1C1CCN(Cc2ccccc2)CC1`, the figure is -28.4% (active).
As for `C[C@@H](Nc1c(C#N)cnc2ccc(-c3cnc(N)nc3)cc12)c1ccccc1`, the figure is 8.49% (active); as for `Cc1ccc(CSC2=C(Cl)CN(c3ccc(Cl)cc3)C2=O)cc1`, 110% (inactive); as for `C#Cc1nc(C(=O)NCCC(=O)Nc2ccc(NC(=O)c3ccc(/C=C/C(=O)c4nccn4C)cc3)cc2)cs1`, 12.2% (inactive).
As for `COc1ccc(NC2=CC(=O)C(C)=C(C)C2=O)cc1`, the figure is 80.2% (inactive); as for `COc1ccc(CCN2C(=O)CSC2=S)cc1OC`, 62.4% (inactive).
With `CCOC(=O)C1=NNC(c2ccc(Cl)cc2)C1C(=O)N1C(=S)NC(=O)C1CC(C)C` (stereo not given), the growth is 106% (inactive).
Consider `Nc1ncc(-c2ccc3ncnc(NCc4ccccc4)c3c2)cn1`, for which the growth was 44.1% (inactive).
Regarding `c1ccc(C(c2nc3ncncc3[nH]2)N2CSc3nc4ncncc4n3C2)cc1` (stereo not given), the growth was 39.8% (inactive).
With `COc1cc2oc(-c3cccc(NC(=O)c4cccc([N+](=O)[O-])c4)c3)cc(=O)c2c(OC)c1OC`, the growth was 68.9% (inactive).
As for `Oc1ccc(CSc2nnc(-c3ccc(Oc4ccccc4)cc3)o2)c2cccnc12`, the figure is 19.1% (inactive); as for `CCN(CC)c1ccc2c(c1)Oc1nc(N)c(C#N)c(N)c1C2Sc1ccc(F)cc1` (stereo not given), -18.4% (active).
As for `Nc1nc(N)c2c(n1)NC(c1ccc(C(F)(F)F)cc1)CC(c1ccc(Nc3nc(NCCO)nc(N4CCOCC4)n3)cc1)=N2` (stereo not given), the figure is 21.4% (inactive); as for `C/C(=C(/c1ccc(O)cc1)c1ccc(OCCN(C)C)cc1)c1ccc(Cl)cc1`, 21.8% (inactive).
To `O=C1[C@H]2Cc3c([nH]c4ccccc34)[C@H](c3ccc(Cl)cc3)N2C(=O)CN1C1CCN(Cc2c(Cl)cccc2Cl)CC1` belongs 62.1% (inactive); to `CCOC(=O)C1=C(C)Nc2nc3ccccc3n2C1c1ccccc1` (stereo not given), 85.6% (inactive); to `O=C(O)CCCCCN1C(=O)/C(=C/c2ccc(O)c(O)c2)SC1=S`, 101% (inactive).
Regarding `CCOC(=O)c1csc(NC(=O)CSc2nc3sc4c(c3c(=O)n2-c2ccc(Cl)cc2)CCCC4)n1`, the growth was 92.1% (inactive).
To `COc1ccc(OC)c(NC2=C(Cl)C(=O)C(C)=C(C)C2=O)c1` belongs 74% (inactive); to `C/C(=N/NC(N)=S)c1ccc(Nc2nc(SCC(C)C)nc(-c3ccc(F)cc3)c2C#N)cc1`, 73.9% (inactive); to `CCNC(=O)Oc1ccc(/C(=C(/C)c2ccccc2)c2ccc(OCCN3CCCC3)cc2)cc1`, 50.7% (inactive).
With `Cc1cc(O)c2c(c1)C(=O)C(c1c(C)cc3c(c1O)C(=O)C=CC3=O)=CC2=O`, the growth is 55% (inactive).
As for `COc1ccc(S(=O)(=O)NCCCNc2nccc(-n3cnc4ccccc43)n2)cc1`, the figure is 110% (inactive).
As for `CCCC(=O)NC(c1cccc(N(C)C)c1)c1cc(C)c2cccnc2c1O` (stereo not given), the figure is 0.32% (active).
For the molecule `Clc1ccc(-c2csc(Nc3cccc(Nc4csc(-c5ccc(Cl)cc5)n4)c3)n2)cc1`, the growth was 96.1% (inactive).
To `COc1ccc(NS(=O)(=O)c2ccc(-c3cnc(C4CC4)o3)cc2)cc1Cl` belongs 3.27% (active).
To `NC1C2CCC1CN(c1cnc(C(=O)Nc3cc(F)cc4cccnc34)cn1)C2` (stereo not given) belongs 9.98% (active).
